Consider four compounds from PubChem BioAssay.

Each structure is given as a SMILES string. Values joined by “and” are separate entries in the source; they are usually repeats but may differ in a detail not shown here. Equal values may be shown once. Active and inactive are the calls of the source.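 The calls were made as follows, unless noted: active = thallium flux through the channel raised or lowered by more than 3 SD from vehicle-only wells, actives on both sides; inactive = the rest.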

Assay [1] is described as follows: stimulators of nuclear beta-catenin in C2C12, primary screen, imaging, WNT3A-conditioned medium, mouse C2C12, NPC library (AID 1117326; in the data active = nuclear beta-catenin stimulation mostly above about 4.2%, no sharp cut-off; inactive = mostly below about 10%). To be noted: stronger effect = higher value.
A short description of assay [2]: stimulators of insulin release from INS-1E, primary screen, cell-based, 5 mM glucose, NPC library (AID 1117329;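 active = compound raises insulin release from rat beta cells at 5 mM glucose, no numeric limit stated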). To be noted: rat INS-1E insulin secretion, at 10 µM, stronger effect = higher value.
Assay [3] is described as follows: growth inhibition of GSK3B-pretreated HCT116 cells – cell-based, CellTiter-Glo, 0.2 to 20 µM (AID 1117336;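 active = compounds lowering colon cancer cell viability after pretreatment blocking the GSK3B kinase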). To be noted: HCT116 viability after GSK3B inhibitor, at 20 µM, stronger effect = higher value. Background: In ATP-based viability assays light output follows the ATP content of the culture.
A short description of assay [4]: inhibition of endothelial tube formation, primary screen, imaging, VEGF stimulated, CD31 staining, tube area, NPC library (AID 1117340;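 active = compound that reduces growth-factor-driven endothelial tube area in a mixed cell culture, no cutoff stated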). To be noted: VEGF-stimulated ADSC/ECFC co-culture, at 10 µM, stronger effect = higher value.
A short description of assay [5]: glucagon-like peptide 1 release enhancers, primary assay, NCI-H716 cell line, NPC library (AID 1117341;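 active = compound raises GLP1 secretion from the human gut endocrine cells, with no numeric limit stated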). To be noted: NCI-H716 cells, at 10 µM, stronger effect = higher value.
A short description of assay [6]: HCT116 colon cancer cell growth inhibition, primary screen, CellTiter-Glo luminescence, NPC library (AID 1117342;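 active = compounds that lower survival of HCT116 colon cancer cells in the luminescence readout, no numeric limit stated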). To be noted: at 20 µM (top of the series).
Assay [7] can be described thus: CellTiter-Glo luminescent readout of SW480 viability loss, NPC library primary (AID 1117343;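 active = compounds that lower viability of the colon cancer cells in the luminescence readout, with no numeric limit stated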). To be noted: CellTiter-Glo luminescence; at 20 µM (top of the series).
A short description of assay [8]: decreased DLD-1 cellular survival, CellTiter-Glo luminescent readout, NPC compound collection, primary HTS (AID 1117346;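 active = compounds that lower survival of DLD-1 colon cancer cells in the luminescence readout, no cutoff given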). To be noted: DLD-1 viability, CellTiter-Glo luminescence; at 20 µM (top of the series).
In assay [9] the target is 6-phosphogluconate dehydrogenase, decarboxylating (Homo sapiens) (UniProt P52209). The assay can be described thus: 6PGD enzyme inhibitors, primary screen, biochemical, human, recombinant enzyme, NADPH absorbance (AID 1159550;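 active = at least 20% inhibition of 6-phosphogluconate dehydrogenase activity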). To be noted: recombinant 6PGD, NADPH absorbance 341 nm; at 10 µM; stronger effect = higher value.
The nature of assay [10]: differential killing of epithelial or mesenchymal cells, primary screen, imaging, PC-3E GFP, TEM4-18 mCherry, co-culture (AID 1345086;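 active = compounds killing one labelled cell type while sparing the other, by normalised counts and ratio limits, not self-fluorescent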;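 as to all read-outs here: cells exposed to compound for 72 h before imaging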;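 as to red/green cell ratio (normalised): normalised mesenchymal count divided by normalised epithelial count so high means epithelial killing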). To be noted: imaging cell counts, at 1 µM; for red/green cell ratio (normalised): actives lie on both sides, counts scaled to control wells, 1 = unselective.
The nature of assay [11]: survival rescue of mitochondrial mutant cells in low glucose, primary screen, MELAS cybrids, Rieske KO mouse fibroblasts, CellTiter-Glo (AID 1508586;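 active = mean z-score across replicates of 1.96 or higher in either the MELAS or the Rieske mutant cell line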;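 also: z relative to plate mean and SD of compound and empty wells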).
The target of assay [12] is NAD(+) hydrolase SARM1 (Homo sapiens) (UniProt Q6SZW1). The assay is described as follows: SARM1 TIR NADase inhibitors, cell lysate, NAD-Glo luminescence (AID 1508614;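 active = compound whose remaining NAD level is above about 45 nM, limit read from the data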;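 also: higher remaining NAD means stronger inhibition of SARM1 NADase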). To be noted: SAM-TIR HEK293T lysate NADase, at 1 µM, stronger effect = higher value.
The target in assay [13] is Mitogen-activated protein kinase 7 (Homo sapiens) (UniProt Q13164). The assay can be described thus: ERK5 transactivation activators in reporter cells, primary screen, cell-based, HTS (AID 1508626;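 active = luciferase signal above three times the same-plate solvent-only control wells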;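 also: luciferase driven by Gal4-ERK5 fusion binding five Gal4 sites before minimal TATA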). To be noted: HeLa Gal4-ERK5 transactivation, 18 h, at 5 µM, stronger effect = higher value.
The subject of assay [14] is F380Y. The assay is described as follows: modulators of BK channel variants, profiling panel, selectivity assay, cell-based, U2OS BacMam, thallium flux, beta subunits (AID 1259406).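 Also: initial slope of Thallos dye fluorescence rise after thallium is added; log ratio against the mean of 0.3% DMSO vehicle wells on the same plate.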 To be noted: at 30 µM.
Assay [15] has as its system F380Y/beta2Delta. Described as above. To be noted: at 30 µM.
The target in assay [16] is Calcium-activated potassium channel subunit alpha-1 (Homo sapiens) + Leucine-rich repeat-containing protein 26 (Homo sapiens) (UniProt Q12791+Q2I0M4). The assay is described as above. To be noted: F380Y/Slo1WT/gamma1, at 30 µM.
The subject of assay [17] is R275C. Described as above. To be noted: at 30 µM.
Assay [18] has as its system R275C/beta1. Described as above. To be noted: at 30 µM.
Assay [19] deals with R275C/beta2Delta. The description is as above. To be noted: at 30 µM.
[20] abbreviates: measured here: epithelial PC-3E GFP cell survival.
Setting [21] is: measured here: mesenchymal TEM4-18 mCherry cell survival.
The mark [22] stands for this setting: MELAS cybrid survival, CellTiter-Glo 48 h, stronger effect = higher value.
Where [23] appears, read: Rieske KO mouse fibroblast survival, CellTiter-Glo 72 h.

Sequence of 6-phosphogluconate dehydrogenase, decarboxylating (Homo sapiens) (P52209 whole entry, looked up): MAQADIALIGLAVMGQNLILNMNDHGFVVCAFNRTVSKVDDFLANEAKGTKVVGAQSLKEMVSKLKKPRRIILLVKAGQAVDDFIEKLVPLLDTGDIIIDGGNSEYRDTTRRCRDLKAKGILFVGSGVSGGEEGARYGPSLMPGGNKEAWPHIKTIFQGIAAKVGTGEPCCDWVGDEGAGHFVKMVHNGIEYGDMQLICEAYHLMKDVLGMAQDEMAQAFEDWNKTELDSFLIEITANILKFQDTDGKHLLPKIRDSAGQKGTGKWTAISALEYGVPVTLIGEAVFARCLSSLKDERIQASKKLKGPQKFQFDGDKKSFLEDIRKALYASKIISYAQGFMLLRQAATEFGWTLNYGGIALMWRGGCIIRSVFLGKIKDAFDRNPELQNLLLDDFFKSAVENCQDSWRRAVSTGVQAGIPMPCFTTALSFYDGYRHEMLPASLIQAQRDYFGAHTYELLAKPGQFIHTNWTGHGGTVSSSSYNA
Sequence of Mitogen-activated protein kinase 7 (Homo sapiens) (Q13164 whole entry, looked up, the tested form may be a part): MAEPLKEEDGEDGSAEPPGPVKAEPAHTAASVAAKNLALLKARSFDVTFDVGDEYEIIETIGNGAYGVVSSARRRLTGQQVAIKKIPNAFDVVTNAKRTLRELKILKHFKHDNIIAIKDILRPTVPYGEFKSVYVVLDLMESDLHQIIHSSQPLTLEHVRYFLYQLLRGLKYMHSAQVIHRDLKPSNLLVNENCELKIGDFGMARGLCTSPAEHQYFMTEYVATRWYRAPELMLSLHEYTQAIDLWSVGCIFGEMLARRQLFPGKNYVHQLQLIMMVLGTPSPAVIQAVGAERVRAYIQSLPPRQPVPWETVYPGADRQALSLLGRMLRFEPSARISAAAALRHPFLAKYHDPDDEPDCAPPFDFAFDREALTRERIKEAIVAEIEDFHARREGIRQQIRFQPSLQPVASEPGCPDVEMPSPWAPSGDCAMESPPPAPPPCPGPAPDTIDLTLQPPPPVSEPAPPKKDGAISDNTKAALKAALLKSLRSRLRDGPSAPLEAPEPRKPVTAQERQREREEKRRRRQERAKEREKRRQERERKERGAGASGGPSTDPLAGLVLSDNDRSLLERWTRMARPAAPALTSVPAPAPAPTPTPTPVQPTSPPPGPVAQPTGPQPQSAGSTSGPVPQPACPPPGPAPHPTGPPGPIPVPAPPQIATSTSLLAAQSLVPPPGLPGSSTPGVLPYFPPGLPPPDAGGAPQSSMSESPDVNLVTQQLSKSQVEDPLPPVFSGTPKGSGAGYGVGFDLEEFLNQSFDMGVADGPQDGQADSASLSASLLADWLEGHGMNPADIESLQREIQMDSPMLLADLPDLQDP
Sequence of Calcium-activated potassium channel subunit alpha-1 (Homo sapiens) + Leucine-rich repeat-containing protein 26 (Homo sapiens) (Q2I0M4 whole entry, looked up, one chain of several): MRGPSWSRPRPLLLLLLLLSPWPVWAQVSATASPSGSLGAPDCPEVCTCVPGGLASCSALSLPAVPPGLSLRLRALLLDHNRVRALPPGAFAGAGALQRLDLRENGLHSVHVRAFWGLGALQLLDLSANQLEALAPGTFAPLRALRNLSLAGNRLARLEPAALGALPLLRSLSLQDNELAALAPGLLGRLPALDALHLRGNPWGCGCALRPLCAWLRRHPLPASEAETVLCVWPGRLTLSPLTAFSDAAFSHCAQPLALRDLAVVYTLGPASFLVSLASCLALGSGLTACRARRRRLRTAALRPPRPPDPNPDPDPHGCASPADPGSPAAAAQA
Sequence of NAD(+) hydrolase SARM1 (Homo sapiens) (Q6SZW1 whole entry, looked up, the tested form may be a part): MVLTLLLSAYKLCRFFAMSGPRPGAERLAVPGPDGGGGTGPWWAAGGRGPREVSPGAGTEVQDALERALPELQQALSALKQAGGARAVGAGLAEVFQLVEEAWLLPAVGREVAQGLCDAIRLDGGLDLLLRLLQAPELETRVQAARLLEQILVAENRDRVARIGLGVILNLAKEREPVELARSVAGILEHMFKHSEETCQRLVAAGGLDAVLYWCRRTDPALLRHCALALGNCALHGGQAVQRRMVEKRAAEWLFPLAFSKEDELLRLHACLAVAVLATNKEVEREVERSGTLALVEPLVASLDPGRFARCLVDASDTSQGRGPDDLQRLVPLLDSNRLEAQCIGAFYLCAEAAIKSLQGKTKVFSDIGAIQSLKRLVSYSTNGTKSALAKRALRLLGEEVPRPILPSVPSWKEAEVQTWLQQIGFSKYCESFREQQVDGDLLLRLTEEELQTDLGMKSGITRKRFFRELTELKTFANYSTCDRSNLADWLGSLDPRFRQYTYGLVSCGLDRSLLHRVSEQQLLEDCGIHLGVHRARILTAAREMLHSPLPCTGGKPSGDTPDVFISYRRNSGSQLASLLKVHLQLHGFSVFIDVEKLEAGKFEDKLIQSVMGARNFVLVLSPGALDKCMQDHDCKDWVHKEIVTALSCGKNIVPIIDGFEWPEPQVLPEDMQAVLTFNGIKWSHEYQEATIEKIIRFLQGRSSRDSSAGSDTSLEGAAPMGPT

For the compound `CN(C)CCCN1c2ccccc2CCc2ccccc21`, the nuclear beta-catenin stimulation in [1] (at 10 µM) was 0.8% (inactive); in assay [1] (stimulation, at 2 µM), -0.2%. Further, the insulin secretion stimulation in [2] was 5.55% (inactive). In addition, in [3], the viability decrease is 57.9% (active). In addition, the tube area decrease in [4] is 0.8% (inactive). The GLP1 secretion stimulation in [5] was 10% (inactive). Further, the inhibition of viability in [6] is 36.7% (inactive). Moreover, the viability decrease (inhibition) was 70.5% (active) in assay [7] and -1.6% (inactive) in [8]. For the same compound, the inhibition – broadly, the change of the read-out against control, counted positive when it falls – in assay [9] is 2.5% (inactive). Besides, the red/green cell ratio (normalised) in [10] was 1.07 (inactive). Also, the normalised cell number was found to be 1.07 in [10] (setting [20]) and 1.14 in [10] (setting [21]). Also, the z-score is -0.849 (inactive) and -0.557 (inactive) in [11] (setting [22]); 0.136 and -0.674 in assay [11] (setting [23]). In assay [12], the remaining NAD was 10 nM (inactive). The luciferase signal in [13] was 44 AU (inactive). Further, the log fold change Tl+ flux in assay [14] is 0.14 (active); in assay [15] it was 0.118 (active); in [16] it was 0.0488 (inactive); in assay [17], 0.0455 (inactive); in assay [18], 0.104 (inactive); in assay [19], 0.158 (active).
For the compound `CCN(CC)CCOC(=O)C1(C2CCCCC2)CCCCC1`, the nuclear beta-catenin stimulation in assay [1] (at 10 µM) is 2.1% (inactive); in [1] (stimulation, at 2 µM), 1.1%. For the same compound, in assay [2], the insulin secretion stimulation was 6.9% (inactive). Besides, the viability decrease in assay [3] was -64.7% (inactive). Besides, the tube area decrease in [4] was -0.9% (inactive). In addition, the GLP1 secretion stimulation in [5] is 5.4% (inactive). In assay [6], the inhibition of viability was 36.5% (inactive). Besides, the viability decrease (inhibition) in assay [7] is 84.8% (active); in assay [8], 34.2% (inactive). The inhibition in [9] was 11.5% (inactive). Further, in assay [10], the red/green cell ratio (normalised) is 1.32 (inactive). The values for the normalised cell number in [10] (setting [20]) and in assay [10] (setting [21]) were 1.25 and 1.66, respectively. The z-score in assay [11] (setting [22]) was 0.288 (inactive) and 0.358 (inactive); in assay [11] (setting [23]) it was -0.235 and -0.17. Also, the remaining NAD in assay [12] is 10 nM (inactive). Further, in assay [13], the luciferase signal was 1050 AU (active). The log fold change Tl+ flux in [14] is 0.0289 (inactive); in assay [15] it was 0.0166 (inactive); in assay [16] it was -0.023 (inactive); in assay [17] it was -0.00463 (inactive); in assay [18], 0.0871 (inactive); in assay [19] it was 0.0332 (inactive).
Regarding `CCCNC(C)C(=O)Nc1ccccc1C` (configuration not stated), the nuclear beta-catenin stimulation in assay [1] (at 10 µM) is 2.8% (inactive); in assay [1] (stimulation, at 2 µM), 0.2%. For the same compound, in assay [2], the insulin secretion stimulation is -0.2% (inactive). Moreover, the viability decrease in [3] was -19.3% (inactive). Moreover, the tube area decrease in assay [4] is -7.6% (inactive). For the same compound, the GLP1 secretion stimulation in [5] was -2.8% (inactive). The inhibition of viability in assay [6] is -6.47% (inactive). The viability decrease (inhibition) in assay [7] was 14.5% (inactive); in assay [8] it was -13.2% (inactive). Moreover, the inhibition in [9] was 10.3% (inactive). The red/green cell ratio (normalised) in assay [10] was 1.41 (inactive). Also, the figures for the normalised cell number in assay [10] (setting [20]) and in assay [10] (setting [21]) were 0.93 and 1.32, respectively. For the same compound, the z-score in assay [11] (setting [22]) was 0.649 (inactive) and 0.0198 (inactive) and 0.84 (inactive); in [11] (setting [23]), -0.309 and -0.0551 and 0.281. The remaining NAD in [12] was 10 nM (inactive). In assay [13], the luciferase signal was 232 AU (inactive). The log fold change Tl+ flux in [14] was 0.0152 (inactive); in [15], 0.0464 (inactive); in assay [16] it was -0.0185 (inactive); in [17] it was -0.0216 (inactive); in assay [18] it was -0.0631 (inactive); in [19], 0.0403 (inactive).
With `CCCCNC(=O)NS(=O)(=O)c1ccc(C)cc1`, the nuclear beta-catenin stimulation in assay [1] (at 10 µM) is 0.2% (inactive); in assay [1] (stimulation, at 2 µM), 3.2%. Further, the insulin secretion stimulation in [2] is 3.85% (inactive). For the same compound, in assay [3], the viability decrease is -5.6% (inactive). For the same compound, the tube area decrease in assay [4] was 5.7% (inactive). The GLP1 secretion stimulation in assay [5] was 6.7% (inactive). Also, in assay [6], the inhibition of viability is -6.5% (inactive). Moreover, the figures for the viability decrease (inhibition) in assay [7] and in [8] were -6% (inactive) and -5.4% (inactive), respectively. For the same compound, the inhibition in assay [9] was -14.4% (inactive). The red/green cell ratio (normalised) in assay [10] is 1.12 (inactive). Further, the normalised cell number in assay [10] (setting [20]) is 1.03; in assay [10] (setting [21]), 1.15. Further, the z-score in [11] (setting [22]) is -0.283 (inactive) and 0.394 (inactive) and 0.614 (inactive); in [11] (setting [23]) it was -0.151 and -0.133 and 0.0575. In addition, the remaining NAD in assay [12] was 10 nM (inactive). The luciferase signal in assay [13] was 36 AU (inactive). Moreover, the log fold change Tl+ flux is -0.00894 (inactive) in assay [14]; 0.0378 (inactive) in assay [15]; -0.0258 (inactive) in assay [16]; -0.0266 (inactive) in assay [17]; -0.0147 (inactive) in assay [18]; 0.0266 (inactive) in [19].
